Structures are written as SMILES. The whole screen tested about 320,000 compounds, of which about 1,300 (0.41%) were called active. Another 3% or so got no clear call; they are omitted. The rule behind the calls is not given here. A selection follows. Measured potencies and affinities stand elsewhere.

The assay is described as follows: growth inhibition of non-replicating M. tuberculosis (AID 488890).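 Note: plate controls were DMSO cells for no effect and high antibiotic wells for full effect.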 The conditions noted are these: Mycobacterium tuberculosis non-replicating, at 25 µM, stronger effect = higher value.
As to `CCCCC(=O)Nc1c2c(nn1-c1cccc(C)c1C)CS(=O)(=O)C2`, the inhibition is -2.3%. With `COc1cc(C(=O)NCc2ccccn2)ccc1OCc1c(C)noc1C` the figure was -3.19%. `C=CCN1C(=O)C2(OCCCO2)c2ccccc21`: the inhibition is 11.8%.

Consider `O=C1N(CCCN2C(=O)C3(OCCO3)c3ccccc32)c2ccccc2C12OCCO2`, for which the inhibition was 0.91%. As to `O=C1N(CCCCN2C(=O)C3(OCCO3)c3ccccc32)c2ccccc2C12OCCO2`, the inhibition is 5.68%. For the compound `C=CCN1C(=O)C2(NC(=O)c3ccccc3N2)c2ccccc21` (stereo not given), the inhibition is -5.15%.

`COc1ccccc1C(=O)N1CCN(C2CCN(Cc3ccccc3)CC2)CC1`: the inhibition is -21.9%. Take `COc1ccc(OC(C)C(=O)NC(C)c2ccccc2)cc1` (stereo not given): the inhibition is -7.62%. For the compound `O=C1CCCC(O)=C1C=Nc1ccc(O)cc1`, the inhibition came to 17.3%. Take `O=C1CCCC(O)=C1C=Nc1cccc(C(F)(F)F)c1`: the inhibition is -1.35%. As for `CC(C)CN(C(=O)COC(=O)c1ccccn1)c1c(N)n(Cc2ccccc2)c(=O)[nH]c1=O`, the inhibition is -2.29%. On to `CCOC(=O)C1=NN(c2ccccc2)C(c2ccccc2)CC1=O` (stereo not given), for which the inhibition is 12.4%.

Regarding `C=CCOc1ccc(C2CC(C)=NN2c2ccccc2)cc1` (stereo not given), the inhibition is 35.9%. As for `Cc1ccc(C)c(S(=O)(=O)N2CCN(C(=O)CCC(=O)NCc3ccc(Cl)cc3)CC2)c1`, the inhibition worked out at 6.7%.

`NC(=O)c1ccc(NC(=O)COC(=O)C2CC(=O)N(Cc3ccccc3)C2)cc1` (stereo not given): the inhibition was -1.36%. In the case of `Cc1nn2c(NCCCN(C)C)c3c(nc2c1-c1ccccc1)CCCC3`, the inhibition worked out at 73.4%.

For `Cc1nn2c(NCCCN(C)C)c3c(nc2c1-c1ccccc1)CCC3`, the inhibition is -10.7%. Take `CCO/C=C1/C(=O)N(C(C)=O)c2ccccc21`: the inhibition was -5.81%. `COc1ccc(-c2nnc(-c3ccc(F)cc3)o2)cc1`: the inhibition was determined as 76.7%. In the case of `Cc1ccc(-c2nnc(-c3ccccc3Br)o2)cc1`, the inhibition came out at 78.7%. As for `Fc1ccc(-c2nnc(-c3ccc(Cl)cc3)o2)cc1`, the inhibition came out at 72.1%. Regarding `c1ccc(-c2nnc(-c3ccccc3)o2)cc1`, the inhibition was 66.5%. Turning to `COc1ccccc1-c1nnc(-c2ccc(N3CCOCC3)cc2)o1`, the inhibition stood at 18.5%. Turning to `Cc1cccc(-c2nnc(-c3ccccc3)o2)c1`, the inhibition is 79.9%. With `CN(C)c1ccc(-c2nnc(-c3cccs3)o2)cc1` the figure was 48.7%; with `COc1ccc(-c2nnc(-c3cccs3)o2)cc1OC`, 60.7%. For `Cc1cc(=O)oc2ccc(OC(C)C(=O)O)cc12` (stereo not given) the value was -4.21%. With `Cn1cc(C(=O)C(=O)N2CCCC2)c2ccccc21` the figure was -3.83%; with `Cc1nc(N/N=C/c2ccccc2)nc(N(C)c2ccccc2)c1[N+](=O)[O-]`, -0.99%; with `CC(=O)Nc1ccc(Nc2nc(C)c([N+](=O)[O-])c(N(C)c3ccccc3)n2)cc1`, 71.5%.

As for `CC(=O)c1cccc(OCc2cc(C(=O)NCc3nc(C)c(C)s3)no2)c1`, the inhibition is -3.04%. For the compound `COc1ccc(NC(=O)COc2ccc(C(=O)NCc3cccnc3)cc2OC)cc1`, the inhibition was 10.8%. With `O=C(O)c1c2c(nc3ccccc13)-c1ccccc1CC2`, the inhibition was -7.78%. For `O=C(OCC(=O)N1CCN(c2ccccc2)CC1)c1ccc(Cl)nc1` the value was 60.4%; for `O=C(OCC(=O)N1CCN(c2ccccc2)CC1)c1ccccn1`, -2.7%. `O=C(OCC(=O)N1CCCCC1)c1ccc2ccccc2n1`: the inhibition was determined as 50%. With `O=C(OCC(=O)N1CCCC1)c1cnc(Cl)c(Cl)c1`, the inhibition came to 7.3%. In the case of `Clc1ccc(N2CCN(c3ccnc(Cl)n3)CC2)cc1`, the inhibition came out at 53%.

In the case of `COCCCNC(=O)c1c(N)n(-c2ccc3c(c2)OCO3)c2nc3ccccc3nc12`, the inhibition is -12.5%.

Take `O=C(NC1CCCCC1)c1cc(-c2ccc(Cl)cc2)on1`: the inhibition was -0.38%. On to `O=C(Nc1ccccc1)c1cccc2c(Br)cccc12`, for which the inhibition was -8.76%. Take `CCc1ccc(/C(C)=N/NC(=O)c2ccccn2)cc1`: the inhibition came to 27%. For the compound `Cc1ccc(N=CC2=C(O)CC(c3ccccc3Cl)CC2=O)cc1` (stereo not given), the inhibition was found to be 2.23%. For the compound `O=C(Nc1ccc(Br)cc1F)c1sccc1-n1cccc1`, the inhibition stood at 0.35%.

In the case of `COc1ccccc1C(=O)Nc1c2c(nn1-c1ccc([N+](=O)[O-])cc1)CS(=O)(=O)C2`, the inhibition is -26.7%. As to `CC(=O)Oc1ccc([C@@H]2COc3c(ccc4c3C=CC(C)(C)O4)C2)c(OC(C)=O)c1`, the inhibition is -2.73%. For `CC(=O)Nc1ccc(OCCOc2ccc(/C=C3/C(=N)N4C=CSC4=NC3=O)cc2)cc1`, the inhibition was 2.76%. With `COc1cc(/C=C2\C(=N)N3N=CSC3=NC2=O)cc(Br)c1OC(=O)c1ccco1`, the inhibition is -3.1%. In the case of `CC1=CC2=NC(=O)/C(=C/c3cccs3)C(=N)N2O1`, the inhibition is -5.09%. As to `COc1cc(/C=C2/C(=N)N3OC(C)=CC3=NC2=O)ccc1OCCOc1ccc(C)cc1`, the inhibition is -6.61%.

For `O=C1CN(C(=O)c2cccc(Br)c2)c2ccccc2N1`, the inhibition is -8.78%.

`Cc1nnc(NC(=O)CCC(=O)N2CCN(CCOc3cccc4ccccc34)CC2)s1`: the inhibition turned out to be 16.7%. For the compound `CCCCOC(=O)Nc1cc(C(=O)OC)ccc1C(=O)OC`, the inhibition came to 18.2%. For the compound `N#Cc1ccc(OCC(=O)Nc2nc(-c3ccncc3)cs2)cc1`, the inhibition worked out at 10%. On to `Cc1c([N+](=O)[O-])c([N+](=O)[O-])nn1CC(=O)NCc1cccnc1`, for which the inhibition worked out at 6.05%.

For the compound `Cn1c(=O)c2c(SCCN3CCOCC3)nc(C3CCCC3)nc2n(C)c1=O`, the inhibition is 19.1%. On to `CCOc1ccc(C(=O)N/N=C/c2cc([N+](=O)[O-])cs2)cc1`, for which the inhibition is 69.5%. Turning to `COc1cc(C(=O)N/N=C/c2ccsc2C)cc(OC)c1OC`, the inhibition is 0.65%. For `COc1ccc(CC(=O)OCc2cc(=O)n3cc(Br)ccc3n2)cc1OC` the value was 13.9%; for `CCOc1ccc(CC(=O)OCc2cc(=O)n3cc(Br)ccc3n2)cc1`, 50.5%; for `Cc1onc(-c2ccccc2)c1C(=O)OCc1nnc(-c2ccc([N+](=O)[O-])cc2)o1`, 48%.

In the case of `CCOC(=O)c1ccc(Cn2c(-c3ccccc3)nnc2-c2ccccc2)o1`, the inhibition was found to be 11.2%. Consider `O=C(OCc1nnc(-c2ccccc2)o1)c1cccnc1Cl`, for which the inhibition came out at 6.83%. For `CCOC(=O)c1cccc(COC(=O)c2cccc(-c3nnc(-c4ccccc4)o3)c2)c1` the value was 18.4%; for `O=C(OCc1nnc(-c2ccccc2)o1)c1ccc([N+](=O)[O-])o1`, 64.9%.

With `O=C(OCc1nnc(-c2ccccc2)o1)c1ccccc1`, the inhibition came to 73.8%. With `CCOC(=O)Nc1nc2ccccc2s1` the figure was -2.43%; with `CC(=O)OCc1nc2ccccc2s1`, -0.84%; with `Cc1cc(C(=O)CSc2nc3ccc(Cl)cc3[nH]2)c(C)n1Cc1ccco1`, 13.9%. As to `COc1ccc(CN2C(=O)c3cccnc3C2Nc2ccc(C)cc2)cc1` (stereo not given), the inhibition amounted to 27%. Consider `CN(CC(=O)NCc1ccccc1Cl)S(=O)(=O)c1ccc2c(c1)n(C)c(=O)c(=O)n2C`, for which the inhibition is -4.13%.

For `CCOC(=O)CC(=O)COc1nc2cc3c(nc2o1)CCCC3`, the inhibition was -11.4%. `NCCCC[C@H](NC(=O)C1CCNCC1)c1nnc(CN)o1`: the inhibition is -30.9%. With `CCC/C(=C1/c2ccccc2C(=O)N1c1ccccc1)c1cnc(OC)nc1` the figure was 24.1%; with `COc1ccc(CN2CCN(c3ccccc3OC)CC2)cc1OC`, -6.29%.

As for `O=C(COC(=O)c1ccc(Br)o1)Nc1nc2ccccc2s1`, the inhibition turned out to be 71.5%.

For the compound `Nc1ccc(C(=O)OCc2nc3ccccc3s2)cc1`, the inhibition turned out to be 68.4%. In the case of `COc1ccc(C2=NOC(C(=O)N(C)Cc3ccccc3)C2)cc1` (stereo not given), the inhibition is 48.3%. For `O=C(c1ccc(F)cc1)C(Cc1ccccc1)N1CCCCC1` (stereo not given) the value was 63.6%; for `Cc1cc(=O)n2ccsc2n1`, 0.97%. Turning to `Cc1ccn2c(=O)cc(C)nc2c1`, the inhibition was determined as 4.9%. With `CCOc1ccc(N(CC(=O)N2CCN(c3ccc(F)cc3)CC2)S(=O)(=O)c2c(C)noc2C)cc1` the figure was 21.6%; with `Cn1nc([N+](=O)[O-])nc1Sc1nnc(-c2ccccc2)o1`, 78%. With `COC(=O)CSc1nnc(-c2ccccc2OC)o1`, the inhibition was 77.4%. Take `CCCOc1ccc(N2CC(C(=O)NC(C)C)CC2=O)cc1` (stereo not given): the inhibition was -9.57%. With `CCC(=Nc1cccc(C(F)(F)F)c1)c1c(O)n(C)c(=O)n(C)c1=O` the figure was -2.54%; with `CCC(=Nc1ccc2c(c1)CCC2)c1c(O)n(C)c(=O)n(C)c1=O`, 7.71%; with `COc1cccc(OC)c1C(=O)OCC(=O)N1CC(C)CC(C)C1` (stereo not given), -15.5%. With `Cc1nc2ccccc2c(=O)n1/N=C/c1c(O)ccc2ccccc12` the figure was 40.6%. With `Cc1nnc(C)n1/N=C/c1c(O)ccc2ccccc12` the figure was 3.2%; with `Fc1cccc(Nc2cc(-n3cccn3)ncn2)c1`, 21.4%; with `CN(Cc1cccs1)S(=O)(=O)c1ccc(Cl)cc1F`, 44.2%. `Oc1oc(-c2ccco2)nc1C=Nc1ccccc1`: the inhibition is 17%.

In the case of `Cc1ccc(N=Cc2nc(-c3ccco3)oc2O)cc1`, the inhibition stood at 73.2%. As to `CC(C)(O)C#Cc1ccc(CN2CCN(C3CCCCC3)C(CCO)C2)s1` (stereo not given), the inhibition amounted to 11.2%. Consider `CCN(CC)CCOC(=O)/C=C/c1ccccc1OC`, for which the inhibition is -10.5%. For `COc1ccc(NC(=O)Nc2ccccc2F)c(C)c1`, the inhibition was 20.6%.

`COc1ccc(C)cc1Nc1n[n+](-c2ccccc2)c(-c2ccc(SC)cc2)s1`: the inhibition worked out at 76.9%. Turning to `CCOc1cc(-c2sc(Nc3ccc(CC)cc3)n[n+]2-c2ccccc2)ccc1OC`, the inhibition was determined as 63.8%. For `Oc1cc2c(cc1CN1CCN(c3ncccn3)CC1)OCO2` the value was 8.73%; for `N#Cc1nc(-c2cccs2)oc1NCc1ccccc1`, 29.7%; for `C=CCNc1oc(-c2cccs2)nc1C#N`, -2.7%. With `CC1CCCC(NS(=O)(=O)c2cc3c(cc2Cl)NC(=O)CO3)C1C` (stereo not given) the figure was 31.5%; with `Cc1ccc(C2(C)NC(=O)N(CC(=O)N(C)CC(=O)Nc3cccc4ccccc34)C2=O)cc1` (stereo not given), 7.1%. For `O=C1CN=C(c2ccccc2)c2cc(Cl)ccc2N1` the value was 5.86%; for `COc1ccc(C2=NCC(=S)Nc3ccc(Cl)cc32)cc1OC`, -21%. Regarding `O=C(CN1C(=O)C(=O)N(CCC2=CCCCC2)C1=O)Nc1ccc(F)cc1F`, the inhibition stood at 8.84%. With `Cc1nc2ccccc2nc1OCC(=O)Nc1cc(C(F)(F)F)ccc1N1CCOCC1`, the inhibition came out at 5.99%.

In the case of `CN(C)/C=C1/OC(=O)C(C#N)=C1c1ccc(Cl)cc1`, the inhibition is -0.58%. With `O=C1O/C(=C/c2ccccc2)c2ccccc21` the figure was -7.13%; with `COc1cc(/C=C/[N+](=O)[O-])ccc1OC(=O)c1cc2ccccc2oc1=O`, 37.8%.

Turning to `COc1ccc(N(CC(=O)Nc2ccccc2C)S(=O)(=O)c2c(C)[nH]c(=O)[nH]c2=O)cc1`, the inhibition amounted to 8.99%. With `CC(C)NC(=O)Cn1c(SCC(=O)c2ccc(F)cc2)nc2ccccc21`, the inhibition stood at 7.83%. With `CN=C1NN=C(c2cc(C)n(-c3ccc(Cl)cc3)c2C)CS1` the figure was 14.6%. Turning to `Cc1cc(C2=NNC(=NC3CC3)SC2)c(C)n1-c1c(C)n(C)n(-c2ccccc2)c1=O`, the inhibition was 4.63%.
